Source: PubChem BioAssay (Tox21)
Values joined by “and” are separate entries in the source; they are usually repeats but may differ in a detail not shown here. Equal entries are not always repeated. Results filed as inconclusive are left out. More than one record can exist for a structure, and the calls need not agree. Active and inactive are the calls of the source. Calls follow the shape of the full dose curve.

Assay: p53 small molecule agonists, cell-based qHTS assay with rat liver microsomes: qHTS cell viability counter screen (AID 1963580); also: nearly all actives have a fitted effect of over 45% in size
Settings: p53RE-bla HCT-116 + rat microsomes, ATP viability, 16 h; series mostly up to 66 µM; activity change, negative = cytotoxicity: at the top concentration
Description: National Center for Advancing Translational Sciences [NCATS]
Division of Preclinical Innovation [DPI]
U.S. Environmental Protection Agency [EPA]
National Institutes of Environmental Health Sciences [NIEHS]
National Toxicology Program [NTP]
U.S. Food and Drug Administration [FDA]
p53, a tumor suppressor protein, is activated following cellular insult, including DNA damage and other cellular stresses. The activation of p53 regulates cell fate by inducing DNA repair, cell cycle arrest, apoptosis, or cellular senescence. The activation of p53, therefore, is a good indicator of DNA damage and other cellular stresses. The CellSensor p53RE-bla HCT-116 cell line contains a stably integrated beta-lactamase reporter gene under control of the p53 response elements. The activation of the reporter gene under culture conditions can be detected by fluorescence intensity. This cell line was used to screen the Tox21 10K compound library in the condition of presence of rat liver microsomes and to identify agonists that activate the p53 signaling pathway after in vitro metabolic activation (Ooka et al., Archive of Toxicology 96:1975-1987, 2022). The cytotoxicity of the Tox21 compound library against the p53 RE-bla HCT-116 cell line was tested in parallel by measuring the intra cellular ATP content in the same wells.
Tox21 Assay Protocol Summary:
The p53RE-bla cells were dispensed at 4,000cells/3ul/well in 1536-well black-clear bottom plates. After the assay plates were incubated at 37 C, 5% CO2 incubator for 5 hours, 23 nL of compounds dissolved in DMSO, positive controls or DMSO only was transferred to the assay plate. Following compound addition, 3 uL of rat liver microsomes (Molecular Toxicology, Boone, NC) at final concentration of 0.5 mg/mL and 1uL of B-Nicotinamide adenine dinucleotide 2'-phosphate (NADPH) at final concentration of 0.5 mg/mL were transferred to the assay plate. The plates were incubated at 37 C for 16 hours. 1 uL of LiveBLAzer detection mixture was added to each well and the plates were incubated at room temperature in the dark for 2 h. Fluorescence intensity at 460 and 530 nm emission and 405 nm excitation were measured by an Envision plate reader. For cell viability readout that measures cytotoxicity, 4 ul/well of CellTiter-Glo reagent was added into the assay plates using a Flying Reagent Dispenser. After 30 min incubation at room temperature, the luminescence intensity in the plates was measured using a ViewLux plate reader.
% is scaled to controls: 0 for no effect and ±100 for the full control effect; potency is read from the fitted curve at half-maximal effect.

| SMILES | Potency | activity change, negative = cytotoxicity |
| --- | --- | --- |
| CC(C)(C)C(O)(CCc1ccc(Cl)cc1)Cn1cncn1 (stereo not given) | inactive |  |
| NC(=O)CN1CCCC1=O | inactive |  |
| O=S1OCC2C(CO1)C1(Cl)C(Cl)=C(Cl)C2(Cl)C1(Cl)Cl (stereo not given) |  | -15.1% (inactive) |
| COC(=O)[C@@H](N)CCCN/C(N)=N/[N+](=O)[O-] |  | -1.66% [at 30.3 µM] (inactive) |
| CCCCC(CC)COC(=O)c1c(Br)c(Br)c(Br)c(Br)c1C(=O)OCC(CC)CCCC (stereo not given) |  | 3.25% [at 30.3 µM] (inactive) |
| Nc1nc(=S)[nH][nH]1 |  | -0.495% (inactive) |
| CCC[N+](=O)[O-] | 44.9 µM (active) and inactive |  |
| ClC(Cl)(Cl)C(Cl)(Cl)Cl |  | 0.4% (inactive) |
| ClCCOCOCCCl |  | -16.8% (inactive) |
| Cc1cc(C)cc(C)c1 | inactive |  |
| [CH3][Sn]([CH3])([Cl])[Cl] | inactive |  |
| CN1CCC(N(Cc2ccccc2)c2ccccc2)CC1 |  | -1.04% [at 30.3 µM] (inactive) |
| O=C1C=CC(=O)C=C1 | inactive |  |
| Brc1c(Br)c(Br)c(Oc2c(Br)c(Br)c(Br)c(Br)c2Br)c(Br)c1Br |  | 4.17% [at 13.5 µM] (inactive) |
| ClC(Cl)(Cl)Br | inactive |  |
| Oc1ccc(-c2ccccc2)cc1 | inactive |  |
| N#Cc1ccc(Cl)cc1 |  | -6.73% (inactive) |
| Clc1ccccc1Cl | inactive |  |
| CC[N+](=O)[O-] |  | -6.72% (inactive) |
| Cl/C=C/CCl |  | 3.14% (inactive) |

| SMILES | Potency | activity change, negative = cytotoxicity |
| --- | --- | --- |
| CCCC[n+]1ccccc1 | inactive |  |
| CNC(=S)S | inactive |  |
| CC(C)(Cl)Cl |  | -9.36% (inactive) |
| CCNc1nc(NC(C)C)nc(SC)n1 | inactive |  |
| CC[N+](CC)(CC)CC | inactive |  |
| CCCCCCCCCCCCCCCCn1cc[n+](C)c1 | inactive and 36.7 µM (active) and 32.5 µM (active) |  |
| CN(CCCC(=O)c1cccnc1)N=O |  | 7.91% (inactive) |
| CC(C)C#N | inactive |  |
| CC(C)CCCCCCOC(=O)c1ccccc1C(=O)OCCCCCCC(C)C | inactive |  |
| CCOP(=S)(OCC)OP(=S)(OCC)OCC | inactive |  |
| c1ccc(-c2cccc(-c3ccccc3)c2)cc1 | inactive |  |
| O=C(CCl)CCl | inactive |  |
| CCN(Cc1ccc(Cl)nc1)/C(=C/[N+](=O)[O-])NC |  | 0.361% [at 30.3 µM] (inactive) |
| ClCc1cccnc1 | inactive |  |
| CCOC(=O)c1ccccc1S(=O)(=O)NC(=O)Nc1nc(Cl)cc(OC)n1 |  | -4.56% (inactive) |
| BrC(Br)Br |  | 1.87% (inactive) |
| O=c1c2ccccc2c(=O)c2c1cc(Cl)c1[nH]c3c([nH]c12)c(Cl)cc1c(=O)c2ccccc2c(=O)c13 |  | 0% (inactive) |
| C1CS1 |  | 11.8% (inactive) |
| C=CCN1CC[C@]23CCCC[C@H]2[C@H]1Cc1ccc(O)cc13 |  | 2.64% [at 30.3 µM] (inactive) |
| O=[N+]([O-])/C=C/c1ccccc1 |  | -1.56% (inactive) |
